# Bioassay records deposited in PubChem BioAssay by Johns Hopkins Ion Channel Center.
# An excerpt weighted towards active compounds, which were near 1.6% of everything screened.
# KCNQ2 pot: enhances the rat KCNQ2 potassium channel; O88943; CHO-K1 KCNQ2, FluxOR thallium flux fluorescence; stronger effect = higher value; B-score at 10 µM; 310,000 compounds, 0.54% hits;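 active = fluorescence ratio B-score at least 3 SD of library B-scores, with initial fluorescence B-score within 3 of them, cut at about 5.3 in these data; same plate scores as AID 2156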;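 also: B-score of peak minus minimum over baseline fluorescence ratio after K+ and Tl+ stimulus; positive B-score means potentiation of KCNQ2 with more thallium influx and brighter signal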
# Target sequence (O88943 whole entry, looked up): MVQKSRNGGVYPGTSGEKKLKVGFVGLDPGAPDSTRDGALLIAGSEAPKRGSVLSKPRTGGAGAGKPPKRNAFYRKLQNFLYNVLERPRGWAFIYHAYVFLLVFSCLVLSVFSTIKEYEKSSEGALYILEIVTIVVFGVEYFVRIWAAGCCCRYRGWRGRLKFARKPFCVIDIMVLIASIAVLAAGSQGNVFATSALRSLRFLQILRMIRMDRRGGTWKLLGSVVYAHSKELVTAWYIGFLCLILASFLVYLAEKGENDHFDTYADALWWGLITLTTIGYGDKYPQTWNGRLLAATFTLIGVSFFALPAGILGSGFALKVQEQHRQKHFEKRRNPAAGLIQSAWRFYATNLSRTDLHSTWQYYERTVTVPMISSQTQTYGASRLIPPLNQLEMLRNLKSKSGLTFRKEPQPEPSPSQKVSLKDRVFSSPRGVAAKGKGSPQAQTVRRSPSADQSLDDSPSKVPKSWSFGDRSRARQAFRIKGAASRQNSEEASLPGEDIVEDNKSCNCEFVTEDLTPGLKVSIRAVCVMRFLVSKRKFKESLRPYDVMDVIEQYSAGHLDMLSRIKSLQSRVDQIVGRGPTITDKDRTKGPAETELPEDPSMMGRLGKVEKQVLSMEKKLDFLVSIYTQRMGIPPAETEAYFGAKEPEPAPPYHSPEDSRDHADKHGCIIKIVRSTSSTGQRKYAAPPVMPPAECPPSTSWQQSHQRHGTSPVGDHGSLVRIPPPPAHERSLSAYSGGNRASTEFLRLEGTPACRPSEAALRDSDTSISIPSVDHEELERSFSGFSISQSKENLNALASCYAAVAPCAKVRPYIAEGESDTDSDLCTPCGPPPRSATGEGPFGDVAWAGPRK
# KCNQ2 block: blocks the rat KCNQ2 potassium channel | CHO-K1 KCNQ2, FluxOR thallium flux, 20 min; stronger effect = lower value | B-score at 10 µM | 310,000 compounds, 1.1% hits | AID 2156;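 active = fluorescence ratio B-score at most minus 3 library SDs, with starting brightness B-score within 2 library SDs, cut at about -5.5 in these data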
# Active calls of the source: *; i = inactive; x = no result given.
SMILES,KCNQ2 pot,KCNQ2 block
COc1cccc(/C=N/NC(=O)CSc2ccccc2C)c1OC,x,i
COc1ccc(-n2c(=S)[nH]c3cc(C(=O)N4CCN(c5ccccc5)CC4)ccc3c2=O)c(OC)c1,0.1,i
COc1cccc(-n2c(CN3CCN(c4cccc(C)c4)C(C)C3)nc3ccc([N+](=O)[O-])cc3c2=O)c1 (stereo not given),-5.78,-5.78*
CN(CC(=O)Nc1cccc(F)c1)C(=O)c1ccccc1CCc1ccccc1,-6.24,-6.24*
CCCCN(C(=O)CSCC(=O)Nc1ccc(C)cc1)c1c(N)n(CCCC)c(=O)[nH]c1=O,0.13,i
CC/C(=N\NC(=O)c1nnn(-c2nonc2N)c1CN(C)c1ccccc1)c1ccccc1,x,i
O=C(NCC1CCCN(Cc2ccc3nonc3c2)C1)c1cccc(C(F)(F)F)c1 (stereo not given),-5.69,-5.69*
CCOC(=O)CC1(NC(=O)C2CCC(=O)N(C3CC3)C2)CCCCC1 (stereo not given),x,i
CCC(CC)COC(=O)C(C#N)c1nc2ccccc2nc1N1CCN(CC)CC1 (stereo not given),x,i
CCc1ccccc1Nc1nc(N)nc(CSCC(=O)Nc2ccc(C)c(C)c2)n1,19.4*,i
CC(C)(C#CCN1CCCCC1)OCCOC(c1ccccc1)c1ccccc1,-6.1,-6.1*
CCOC(=O)/C=C1/N(C)c2ccccc2C1(C)C,1.94,i
CCc1cc2cc(C(=O)N3CCN(c4ccccc4)CC3)sc2s1,x,i
CCOc1ccc(NC(=O)C2CCCN(S(=O)(=O)c3c(C)noc3C)C2)cc1 (stereo not given),x,i
C/C(=N\Nc1nc(C)cc(-c2ccccc2)n1)c1ccc(C)o1,-6.07,-6.07*
CC(C)CCNC(=O)C(c1ccc(O)cc1)N(Cc1ccco1)C(=O)CCC(=O)Nc1nccs1 (stereo not given),1.3,i
CNc1ccc(Br)cc(C(=O)/C=C/c2cc(OC)ccc2OC)c1=O,x,i
C=C(C)C1CC=C(C)/C(=N/NC(=O)COc2cccc(C)c2)C1 (stereo not given),1.41,i
Cc1ccc(C)c(NC(=O)c2cc(C)nc3ccccc23)c1,-5.87,-5.87*
CCN(CC(=O)Nc1c(F)cccc1F)C(=O)c1ccc(N2CCCC2=O)cc1,x,i
N=C1S/C(=C\c2ccco2)C(=O)N1c1ccc2c(c1)OCO2,x,i
O=C(CN(Cc1ccccc1)S(=O)(=O)c1ccc(F)cc1)NCc1ccccn1,x,i
Cc1ccc(COC(=O)CCCN=C2NS(=O)(=O)c3ccccc32)cc1,0.45,i
COc1cc(NC2=Nc3cccc4cccc2c34)cc(OC)c1OC,-6.03,-6.03*
Cc1cc(C)cc(C(=O)O/N=C(\N)c2ccc(Br)cc2)c1,-6.82,-6.82*
SMILES,KCNQ2 pot,KCNQ2 block
CCOC(=O)CNC(=O)c1ccc(Br)s1,x,i
CCOC(=O)c1cnc2c(OC)cccc2c1N1CCN(c2ccc(OC)cc2)CC1,x,i
O=C1c2ccccc2NC(c2ccc(F)cc2)N1Cc1ccco1 (stereo not given),0.53,i
CCC(C(=O)NCCC1=CCCCC1)n1nc(C)c2c(C)n(-c3ccccc3)nc2c1=O (stereo not given),0.21,i
CCOC(=O)c1c(C)n(-c2ccc(C)cc2)c2ccc(OCC(O)CNCC3CCCO3)cc12 (stereo not given),-6.29,-6.29*
CCCCn1c(N)c(N(CC(C)C)C(=O)CCNC(=O)c2ccc(Cl)cc2)c(=O)[nH]c1=O,x,i
Cc1ccc2c(c1)N(C(=O)CCC(=O)N1CCN(c3cccc(C)c3C)CC1)CCO2,-5.68,-5.68*
CCOC(=O)C1CCN(c2ccccc2CN2CCN(c3ccccc3OCC)CC2)CC1,-7.18,-7.18*
CC(NC(=O)N(Cc1ccccc1)Cc1ccc2c(c1)OCO2)(C(F)(F)F)C(F)(F)F,x,i
Cc1nnnn1/C(=C\c1ccccc1)C(=O)OCC(=O)NC(C)(C)C,x,i
Cc1ccc(C(=O)COc2cc(O)c3c(=O)cc(-c4ccccc4)oc3c2)cc1,x,i
CN(C)c1ccc(C=NC(CO)C(O)c2ccc([N+](=O)[O-])cc2)cc1 (stereo not given),x,i
Clc1ccc(CN(CC2CCCO2)C(c2cccs2)c2nnnn2C2CCCC2)cc1 (stereo not given),x,i
CCN(CC)S(=O)(=O)c1cccc(-c2nnc(SC(C)C#N)n2Cc2ccccc2)c1 (stereo not given),x,i
CCC1CCCCN1C(=S)NC(=O)c1ccc([N+](=O)[O-])cc1 (stereo not given),7.84*,i
O=C(CSCc1ccc(Cl)cc1)NCCSCc1ccco1,-6.39,-6.39*
COc1ccc(CC(=O)Nc2cccc(-c3nnc(-c4cccc(C)c4)o3)c2)cc1OC,-7.02,-7.02*
C/C(=N\Nc1nc2ccccc2[nH]1)c1ccc(C)o1,0.11,i
